Assay results from PubChem BioAssay (Tox21).
Unmarked numbers belong to inactive results. Records with an inconclusive call do not appear. Entries that show only a call come without a potency. The source made the active and inactive calls. Unless noted, the call rests on the fitted dose curve; in most records, active means well fitted curve in the direction sought with a large enough effect in the repeat runs; inconclusive means weak or mixed curves; inactive means no such curve, though single readings can be large; an effect the other way counts as inactive or inconclusive.

Tests used:
[1] = qHTS assay for small molecules that induce genotoxicity in human embryonic kidney cells expressing luciferase-tagged ATAD5 (AID 651632); further: nearly all actives have a fitted effect of over 15% in size
Method in brief: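 HEK293T cells carrying luciferase-tagged ATAD5 were given compound or DMSO vehicle and incubated 16 hr at 37C, 5% CO2. Luciferase activity was read after 30 min at room temperature with Amplite; a rise signals genotoxic stress.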

[2] = qHTS assay for small molecule agonists of the p53 signaling pathway - cell viability (AID 651633; calls by dose curve; further: nearly all actives have a fitted effect of over 30% in size; further: potency means the concentration at half of the fitted maximal effect)
Method in brief: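 Viability counter-read: CellTiter-Glo luminescence (30 min, room temperature) in the same p53RE-bla plates. These plates had been exposed to compounds for 16 h at 37 C.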

[3] = qHTS assay for small molecules that induce genotoxicity in human embryonic kidney cells expressing luciferase-tagged ATAD5 - cell viability (AID 651634; calls by dose curve; further: nearly all actives have a fitted effect of over 25% in size; further: potency means the concentration at half of the fitted maximal effect)
Method in brief: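 HEK293T cells carrying luciferase-tagged ATAD5, 2,000 cells/well, exposed to compound for 15.5 hr at 37C. Viability read as live-cell protease activity by CellTiter-Fluor fluorescence after 30 min at 37C.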

[4] = qHTS assay for small molecule disruptors of the mitochondrial membrane potential - cell viability (AID 720634; calls by dose curve;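 further: human HepG2 liver cancer cells; series mostly up to about 83 µM; nearly all actives have a fitted effect of over 20% in size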)
Method in brief: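 HepG2 cells, 2,000 per well, attached overnight, then treated 1 hr at 37 C, 5% CO2. Viability read as ATP by CellTiter-Glo luminescence after 30 min at room temperature. Read in the same wells as the m-MPI membrane-potential dye assay.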

[5] = qHTS assay to test for compound auto fluorescence at 590 nm (red) in HepG2 cells (AID 720674)
Method in brief: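 We screened compounds on adherent HepG2 cells, incubating them for an hour at 37 C in 5% CO2 before reading emission at 590 nm under 540 nm excitation; values reflect equivalence to Rose Bengal sodium fluorescence.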

[6] = qHTS assay to test for compound auto fluorescence at 535 nm (green) in HepG2 cells (AID 720675)
[7] = qHTS assay to test for compound auto fluorescence at 460 nm (blue) in HEK293 cells (AID 720678); further: potency means the concentration at half of the fitted maximal effect
Method in brief: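 Triamterene serves as the blue fluorophore standard. Compound signal at 405/460 nm is read in HEK293 wells (2,000 cells, 10% dialyzed FBS) after overnight treatment at 37C.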

[8] = qHTS assay to test for compound auto fluorescence at 590 nm (red) in HEK293 cells (AID 720679)
Method in brief: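 We plated HEK293 cells in 10% dialyzed FBS medium, let them adhere for 4-5 hr, then added 23 nL compound. Overnight at 37C and 5% CO2 preceded fluorescence measurement at 540/590nm.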

[9] = qHTS assay to test for compound auto fluorescence at 535 nm (green) in HEK293 cells (AID 720680)
[10] = qHTS assay to test for compound auto fluorescence at 460 nm (blue) in HEK293 cell free culture (AID 720681); further: potency means the concentration at half of the fitted maximal effect
Method in brief: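 Blue fluorescence (Ex 405/Em 460 nm, triamterene-equivalent) was read immediately after pin transfer of compound or DMSO into medium (DMEM, 10% FBS) without cells.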

[11] = qHTS assay to test for compound auto fluorescence at 535 nm (green) in HEK293 cell free culture (AID 720682)
Method in brief: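 Read-out: 485/535 nm fluorescence intensity, calibrated against fluorescein. Medium only (DMEM + 10% FBS, no cells); test compound or DMSO vehicle added by pintool before plate reading.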

[12] = qHTS assay to test for compound auto fluorescence at 590 nm (red) in HEK293 cell free culture (AID 720683)
Method in brief: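 Red-channel autofluorescence of compounds in culture medium (DMEM, 10% FBS), no cells, measured at 540/590 nm. Rose Bengal sodium is the reference fluorophore for equivalence.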

[13] = qHTS assay to test for compound auto fluorescence at 590 nm (red) in HepG2 cell free culture (AID 720684)
Method in brief: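 Plate contents were MEM with 10% FBS plus test compound or DMSO, no cells. Fluorescence was recorded with 540 nm excitation and 590 nm emission.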

[14] = qHTS assay to test for compound auto fluorescence at 460 nm (blue) in HepG2 cell free culture (AID 720685); further: potency means the concentration at half of the fitted maximal effect
Method in brief: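 Compound (23 nL) or DMSO pinned into cell-free MEM with 10% FBS; blue fluorescence read at 405/460 nm excitation/emission, expressed as auto-fluorescence equivalency to triamterene.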

[15] = qHTS assay to test for compound auto fluorescence at 535 nm (green) in HepG2 cell free culture (AID 720686)
[16] = qHTS assay to test for compound auto fluorescence at 460 nm (blue) in HepG2 cells (AID 720687); further: potency means the concentration at half of the fitted maximal effect
Method in brief: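 Blue-channel autofluorescence (Ex/Em 405/460 nm, triamterene-equivalent) was measured after 1 hr compound exposure at 37 C, 5% CO2. Cells were HepG2, plated overnight at 37 C in MEM plus 10% FBS.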

[17] = target: Glucocorticoid receptor (Homo sapiens) (UniProt P04150); experiment: qHTS assay to identify small molecule agonists of the glucocorticoid receptor (GR) signaling pathway (AID 720691; active means well fitted activation curve with a large enough effect in the signal ratio in the repeat runs, not every such curve was filed as active; the % refers to the signal ratio)
Method in brief: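 GR-bla HeLa cells carrying a GRE-driven beta-lactamase reporter, exposed to compounds for 18 h at 37 C. Reporter activation read as fluorescence after 2 h with LiveBLAzer B/G FRET substrate at room temperature.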

[18] = target: Glucocorticoid receptor (Homo sapiens) (UniProt P04150); experiment: qHTS assay to identify small molecule antagonists of the glucocorticoid receptor (GR) signaling pathway (AID 720692; active means well fitted inhibition curve with a large enough effect in the signal ratio in the repeat runs, not every such curve was filed as active; the % refers to the signal ratio; further: potency means the concentration at half of the fitted maximal effect)
Method in brief: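 GR-bla HeLa cells carrying a GRE-driven beta-lactamase reporter received compound after 4 h plating, then dexamethasone (5 nM final). After 18 h at 37C, the FRET substrate was loaded for 2 h at room temperature and fluorescence read.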

[19] = qHTS assay for small molecule disruptors of the mitochondrial membrane potential (AID 720635); further: potency means the concentration at half of the fitted maximal effect
Method in brief: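 Mitochondrial membrane potential tracked with Mito-MPS dye, red aggregates (ex 540/em 590 nm) against green monomers (ex 490/em 535 nm). Compound treatment 1 hr at 37C, dye 30 min in HepG2.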
Tags describe the fitted curve by direction and shape or compound fluorescence and quenching.

Glucocorticoid receptor (Homo sapiens), sequence (P04150 whole entry, looked up): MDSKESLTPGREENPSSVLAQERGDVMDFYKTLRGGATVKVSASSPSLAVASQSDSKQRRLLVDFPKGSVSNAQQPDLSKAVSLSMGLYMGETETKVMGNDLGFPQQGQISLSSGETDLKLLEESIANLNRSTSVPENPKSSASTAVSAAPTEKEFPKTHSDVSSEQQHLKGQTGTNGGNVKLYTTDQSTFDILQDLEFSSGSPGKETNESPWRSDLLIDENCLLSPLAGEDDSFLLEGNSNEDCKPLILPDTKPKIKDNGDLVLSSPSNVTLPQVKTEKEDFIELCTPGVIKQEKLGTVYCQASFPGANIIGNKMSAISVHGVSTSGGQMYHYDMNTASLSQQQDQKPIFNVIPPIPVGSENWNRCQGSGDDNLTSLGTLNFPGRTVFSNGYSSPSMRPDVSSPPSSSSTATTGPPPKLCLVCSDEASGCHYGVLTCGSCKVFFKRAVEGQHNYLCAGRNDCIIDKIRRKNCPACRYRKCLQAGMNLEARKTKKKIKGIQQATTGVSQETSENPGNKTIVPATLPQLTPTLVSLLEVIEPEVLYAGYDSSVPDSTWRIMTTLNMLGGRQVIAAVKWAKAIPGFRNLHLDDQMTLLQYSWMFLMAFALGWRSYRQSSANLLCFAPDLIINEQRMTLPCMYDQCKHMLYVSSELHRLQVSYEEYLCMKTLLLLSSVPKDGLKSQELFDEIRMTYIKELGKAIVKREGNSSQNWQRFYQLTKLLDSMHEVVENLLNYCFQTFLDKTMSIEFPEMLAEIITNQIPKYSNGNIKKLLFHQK

Cc1ccc(S(=O)(=O)NC(=O)NC2CCCCC2)cc1
Potency [1]: inactive
Potency [2]: inactive
Potency [3]: inactive
outcome [4]: inactive
outcome [5]: inactive
outcome [6]: inactive
Potency [7]: inactive
outcome [8]: inactive
outcome [9]: inactive
Potency [10]: inactive
outcome [11]: inactive
outcome [12]: inactive
outcome [13]: inactive
Potency [14]: inactive
outcome [15]: inactive
Potency [16]: inactive
Potency [17]: inactive
Potency [18]: inactive

O=C1NC(=O)c2cccc3cccc1c23
Potency [1]: inactive
Potency [2]: inactive
Potency [3]: inactive
outcome [4]: inactive
outcome [5]: inactive
outcome [6]: inactive
Potency [7]: inactive
outcome [9]: inactive
Potency [10]: inactive
outcome [11]: inactive
outcome [12]: inactive
outcome [13]: inactive
Potency [14]: inactive
outcome [15]: inactive
Potency [16]: inactive
Potency [17]: inactive
Potency [18]: inactive

CCCCC[C@H](O)/C=C/[C@H]1[C@H](O)CC(=O)[C@@H]1C/C=C\CCCC(=O)O
Potency [1]: inactive
Potency [2]: inactive
Potency [3]: inactive
outcome [4]: inactive
Potency [19]: inactive
Potency [7]: inactive
outcome [9]: inactive
Potency [10]: inactive
outcome [11]: inactive
outcome [12]: inactive
outcome [13]: inactive
Potency [14]: inactive
outcome [15]: inactive
Potency [16]: inactive
Potency [17]: inactive

CC(C(=O)O)c1ccc(C(=O)c2cccs2)cc1 (stereo not given)
Potency [1]: inactive
Potency [2]: inactive
Potency [3]: inactive
outcome [4]: inactive
fluorescence, relative to Rose Bengal [5]: 0.487% [at 18.6 µM]
fluorescence, % of fluorescein control [6]: -0.0382% [at 18.6 µM]
fluorescence, % of fluorescent control [8]: 0.162% [at 18.6 µM]
fluorescence, % of fluorescein [9]: 0.0235% [at 18.6 µM]
fluorescence, % of fluorescent control [10]: -0.0817% [at 18.6 µM]
activity change [11]: -0.0028% [at 18.6 µM]
fluorescence, % of fluorescent control [12]: -0.0893% [at 18.6 µM]
fluorescence, % of Rose Bengal [13]: -0.362% [at 18.6 µM]
fluorescence, % of fluorescent control [14]: -0.005% [at 18.6 µM]
fluorescence, % of fluorescein control [15]: -0.0792% [at 18.6 µM]
Potency [17]: inactive
Potency [18]: inactive

CCCCCCCCCCCCCOC(=O)CCSCCC(=O)OCCCCCCCCCCCCC
Potency [1]: inactive
Potency [2]: inactive
Potency [3]: inactive
outcome [4]: inactive
fluorescence, relative to Rose Bengal [5]: 0.06% [at 18.6 µM]
fluorescence, % of fluorescein control [6]: -0.0137% [at 18.6 µM]
fluorescence, % of triamterene [7]: 0.0236% [at 18.6 µM]
fluorescence, % of fluorescent control [8]: 0.358% [at 18.6 µM]
fluorescence, % of fluorescein [9]: -0.0169% [at 18.6 µM]
fluorescence, % of fluorescent control [10]: -0.0348% [at 18.6 µM]
activity change [11]: 0.0335% [at 18.6 µM]
fluorescence, % of fluorescent control [12]: 0.0989% [at 18.6 µM]
fluorescence, % of Rose Bengal [13]: -0.0106% [at 18.6 µM]
fluorescence, % of fluorescent control [14]: -0.0714% [at 18.6 µM]
fluorescence, % of fluorescein control [15]: -0.0124% [at 18.6 µM]
fluorescence, % of fluorescent control [16]: -0.106% [at 18.6 µM]

Nc1cccc2c(N)cccc12
Potency [1]: inactive
Potency [2]: inactive
Potency [3]: inactive
outcome [4]: inactive
Potency [19]: 0.864 µM (active)
outcome [5]: inactive
outcome [6]: inactive
Potency [7]: inactive
outcome [8]: inactive
Potency [10]: inactive
outcome [11]: inactive
outcome [12]: inactive
outcome [13]: inactive
Potency [14]: inactive
outcome [15]: inactive
Potency [16]: inactive
Potency [17]: inactive

CC/C=C\C/C=C\C/C=C\CCCCCCCC(=O)OCC
Potency [1]: inactive
Potency [2]: 62.5 µM (active)
Potency [3]: inactive
outcome [4]: inactive
outcome [5]: inactive
outcome [6]: inactive
outcome [9]: inactive
Potency [10]: inactive
outcome [11]: inactive
outcome [12]: inactive
outcome [13]: inactive
outcome [15]: inactive
Potency [17]: inactive
Potency [18]: 50.1 µM (active)

Cc1ccc(N(CC2=NCCN2)c2cccc(O)c2)cc1
Potency [1]: inactive
Potency [2]: inactive
Potency [3]: inactive
outcome [4]: inactive
outcome [5]: inactive
outcome [6]: inactive
Potency [7]: inactive
outcome [8]: inactive
Potency [10]: inactive
outcome [11]: inactive
outcome [12]: inactive
outcome [13]: inactive
Potency [14]: inactive
outcome [15]: inactive
Potency [16]: inactive
Potency [17]: inactive
Potency [18]: inactive

CO[C@@H]1[C@@H](OC)[C@H](C)[C@@](O)(CC(=O)O)O[C@H]1[C@H](C)[C@H]1O[C@@]2(CC[C@@](C)([C@H]3CC[C@@](C)([C@@H]4O[C@@H]([C@H]5O[C@](C)(O)[C@H](C)C[C@@H]5C)C[C@@H]4OC4C[C@H](OC)[C@@H](OC)[C@H](C)O4)O3)O2)C[C@H](O)[C@H]1C (stereo not given in full)
Potency [1]: inactive
Potency [2]: inactive
Potency [3]: 1.19 µM (active)
outcome [4]: inactive
outcome [5]: inactive
outcome [6]: inactive
Potency [7]: inactive
outcome [8]: inactive
Potency [10]: inactive
outcome [11]: inactive
outcome [12]: inactive
outcome [13]: inactive
Potency [14]: inactive
outcome [15]: inactive
Potency [16]: inactive
Potency [17]: inactive

CCOC(=O)c1c(N)sc2c1CCN(Cc1ccccc1)C2
Potency [1]: inactive
Potency [2]: inactive
Potency [3]: inactive
outcome [4]: inactive
outcome [5]: inactive
outcome [6]: inactive
Potency [7]: 14.1 µM [fluorescent] (active)
outcome [8]: inactive
outcome [9]: inactive
Potency [10]: 15.8 µM (active)
outcome [11]: inactive
outcome [12]: inactive
outcome [13]: inactive
Potency [14]: 15.8 µM [fluorescent] (active)
outcome [15]: inactive
Potency [16]: 17.8 µM [fluorescent] (active)
Potency [17]: inactive

O=C(O)CO
Potency [1]: inactive
Potency [2]: inactive
Potency [3]: inactive
outcome [4]: inactive
outcome [5]: inactive
outcome [6]: inactive
Potency [7]: inactive
outcome [8]: inactive
outcome [9]: inactive
Potency [10]: inactive
outcome [11]: inactive
outcome [12]: inactive
outcome [13]: inactive
Potency [14]: inactive
Potency [16]: inactive

CC(=O)C(=O)CC(C)C
Potency [1]: inactive
Potency [2]: inactive
Potency [3]: inactive
outcome [4]: inactive
Potency [19]: inactive
outcome [6]: inactive
Potency [7]: inactive
outcome [8]: inactive
outcome [9]: inactive
Potency [10]: inactive
outcome [11]: inactive
outcome [12]: inactive
outcome [13]: inactive
Potency [14]: inactive
outcome [15]: inactive
Potency [16]: inactive
Potency [17]: inactive

COC1CCC=CO1 (stereo not given)
Potency [1]: inactive
Potency [2]: inactive
Potency [3]: inactive
outcome [4]: inactive
Potency [19]: inactive
outcome [5]: inactive
outcome [6]: inactive
Potency [7]: inactive
Potency [10]: inactive
outcome [11]: inactive
outcome [12]: inactive
outcome [13]: inactive
Potency [14]: inactive
outcome [15]: inactive

CCCc1nc2c(C)cc(-c3nc4ccccc4n3C)cc2n1Cc1ccc(-c2ccccc2C(=O)O)cc1
Potency [1]: inactive
Potency [2]: inactive
Potency [3]: inactive
outcome [4]: inactive
outcome [5]: inactive
outcome [6]: inactive
Potency [7]: inactive
outcome [8]: inactive
outcome [9]: inactive
Potency [10]: inactive
outcome [11]: inactive
outcome [12]: inactive
outcome [13]: inactive
outcome [15]: inactive
Potency [16]: inactive
Potency [17]: inactive
